Compound activity as filed in PubChem BioAssay.
ABCB6 inh 2 – ABCB6 transporter inhibitors, primary screen, K562-ABCB6 cells, flow cytometry, MLPCN library | fluorescence ratio to DMSO, % at 10 µM | ATP-binding cassette sub-family B member 6 (Homo sapiens), Q9NP58 | 360,000 compounds, 0.19% hits | K562-ABCB6 porphyrin accumulation, 1 h; stronger effect = lower value;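 active means fluorescence ratio to DMSO below 75%, the collection mean minus 3 SD; inconclusive means too few cells collected in the well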;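 further: signal is porphyrin accumulated inside mitochondria; 100% equals median channel fluorescence of DMSO control wells; lower ratio means ABCB6 inhibition with less porphyrin fluorescence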
Target sequence (Q9NP58 whole entry, looked up): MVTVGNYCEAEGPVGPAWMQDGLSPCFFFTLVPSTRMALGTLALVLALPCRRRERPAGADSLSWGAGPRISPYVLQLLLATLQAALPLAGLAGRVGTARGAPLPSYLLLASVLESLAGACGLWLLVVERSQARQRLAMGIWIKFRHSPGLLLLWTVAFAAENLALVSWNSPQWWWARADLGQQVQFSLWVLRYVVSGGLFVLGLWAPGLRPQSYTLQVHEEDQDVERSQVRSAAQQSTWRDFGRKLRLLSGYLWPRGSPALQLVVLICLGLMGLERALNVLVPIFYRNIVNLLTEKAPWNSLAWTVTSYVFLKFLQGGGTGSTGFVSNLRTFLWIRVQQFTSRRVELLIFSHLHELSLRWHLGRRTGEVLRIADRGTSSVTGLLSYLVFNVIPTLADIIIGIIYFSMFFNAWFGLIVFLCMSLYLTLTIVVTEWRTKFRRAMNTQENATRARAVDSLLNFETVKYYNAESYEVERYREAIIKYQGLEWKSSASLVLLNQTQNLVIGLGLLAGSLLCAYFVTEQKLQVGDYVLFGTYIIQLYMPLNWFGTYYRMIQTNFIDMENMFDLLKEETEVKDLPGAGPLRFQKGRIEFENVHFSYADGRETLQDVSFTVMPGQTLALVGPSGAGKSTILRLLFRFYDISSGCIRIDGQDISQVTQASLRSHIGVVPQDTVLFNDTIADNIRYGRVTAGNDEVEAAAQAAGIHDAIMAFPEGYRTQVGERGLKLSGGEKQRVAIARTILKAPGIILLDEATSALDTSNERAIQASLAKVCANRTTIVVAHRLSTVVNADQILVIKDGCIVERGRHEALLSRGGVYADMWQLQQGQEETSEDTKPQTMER
Granule exo inh – LAMP-1 surface exposure blockers, TALL-104 cells – cell-based, flow cytometry, MLPCN library, primary screen; TALL-104 LAMP-1 surface exposure; cells stimulated with thapsigargin and PMA; inhibition, % at 10 µM; 360,000 compounds, 0.66% hits;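 active means inhibition above about 55%, limit read from the data; inconclusive means no clear call, values can overlap the other calls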
Myeloid diff MLP – induction of myeloid progenitor differentiation, primary screen, cell-based, flow cytometry, MLPCN library. ER-HoxA9 myeloid progenitors, lysozyme-GFP differentiation. calls only at 10 µM. 360,000 compounds, 1% hits;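 active means normalized GFP-positive differentiation at or above the plate's own cutoff, the solvent-only control mean plus 3 SD; inconclusive means no clear call, values can overlap the other calls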;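 further: cells exposed to compound for four days before flow analysis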
* hit, by the source's call; i = inactive; ? = inconclusive; · = not tested or not shown; + = active, no number. The list is not random: actives were taken first. Their share in the collection is about 1.8%.

SMILES | ABCB6 inh 2 | Granule exo inh | Myeloid diff MLP
COc1ccc(-n2cc3c(-c4cccc(Br)c4)nnc(C)c3n2)cc1 | 199 | -1 | +
O=C(c1ccc([N+](=O)[O-])s1)N1CCc2ccccc21 | 106 | -12 | +
Cc1ccc(C(=O)N2CCN(S(=O)(=O)N3CCCCC3)CC2)cc1 | 100 | -2 | i
COc1ccc(-c2sc3ccccc3c2-c2ccc(O)cc2)cc1 | 95 | 7 | i
COCCNC(=O)c1cccc2c(-c3ccnn3C)coc12 | 98 | -5 | i
S=C(Nc1ccc(Br)cc1Cl)Nn1cnnc1 | 103 | 3 | i
COc1ccc(CNC(=O)COC(=O)c2ccc(Br)cc2)cc1 | 99 | -1 | i
O=C(c1cccc(F)c1F)N1CCCc2ccccc21 | 101 | -4 | i
Cc1cc(C)cc(NC(=S)N2CC(C)OC(C)C2)c1 (centres undefined) | 93 | 0 | i
CC(OC(=O)c1nn(C)c(=O)c2ccccc12)C(=O)Nc1ccc(S(N)(=O)=O)cc1 (centres undefined) | 102 | 2 | +
O=c1c2ccccc2sc2nc(CCl)nn12 | 98 | -1 | i
CCOC(=O)c1cnn(-c2ccccc2)c1NC(=O)CN1CCOCC1 | 97 | 8 | i
O=C(Nc1nc2ccccc2s1)C1c2ccccc2Oc2ccccc21 | 99 | -2 | +
CCOCCCNC(=O)c1c[nH]c2ccc(OCC)cc2c1=O | 92 | 0 | i
CCOC(=O)c1c(C)n(C)c2ccc(OCC(O)CN3C(=O)c4ccccc4S3(=O)=O)cc12 (centres undefined) | 35* | -1 | i
Cc1ccc(-n2ncc(C(=O)Nc3cc(Cl)cc(Cl)c3)c2C2CCNCC2)cc1C | 118 | 88* | i
COc1cc2c(cc1OC)C(c1c(Cl)cccc1Cl)=NCC2 | 94 | 0 | ·
Cc1ccc(NS(=O)(=O)c2ccc(OCC(N)=O)cc2)cc1 | 94 | 15 | i
Cc1nc(NC(=O)C(C)(C)C)sc1-c1nc(N)sc1-n1cc(-c2ccccc2)nn1 | 159 | -2 | i
CCC(C(=O)OCC(=O)NC(=O)c1ccccc1OC)c1ccccc1 (centres undefined) | 105 | 1 | i
O=C(CNC(=O)c1ccc2c(c1)OCO2)N/N=C(Br)/C=C/c1ccccc1 | 100 | 3 | +
CSCc1c(C(=O)Nc2ccccc2N2CCOCC2)oc2ccccc12 | 86 | 0 | i
CS(=O)(=O)c1ccc(C(=O)OCc2nnc(-c3ccc(Cl)cc3)o2)cc1[N+](=O)[O-] | 99 | 60* | i
COc1ccccc1N1C(=O)CC(N(O)c2ccccc2)C1=O (centres undefined) | 102 | 0 | i
S=c1nc(COc2ccccc2)[nH]c2ccccc12 | 202 | -11 | +
SMILES | ABCB6 inh 2 | Granule exo inh | Myeloid diff MLP
COc1ccc(N2CCN(Cc3nc4c(c(=O)[nH]c(=O)n4C)n3Cc3cccc(Cl)c3)CC2)cc1 | 100 | -3 | +
COc1ccc(/C=C/CN2CCN(CCc3ccccc3)C(CCO)C2)cc1 (centres undefined) | 96 | -3 | +
N#Cc1ccccc1CSc1ccccn1 | 97 | -8 | i
COc1ccc(NC(=S)N2CCC3CC2c2cc(-c4ccc5c(c4)OCO5)ccc23)c(OC)c1 (centres undefined) | 87 | -1 | i
NS(=O)(=O)c1ccc(NC(=O)CN2CCc3ccccc32)cc1 | 99 | -7 | i
O=C(CCCOc1ccc(Cl)cc1)NCCc1ccccc1 | 100 | 3 | i
Cc1sc2ncnc(Nc3ccc(N4CCOCC4)cc3)c2c1-c1ccccc1 | 91 | -3 | i
Cc1c(C)n(CC(O)CN2CCCCC2)c2ccccc12 (centres undefined) | 97 | -3 | i
Cc1nn(C(=O)c2nn(C)cc2[N+](=O)[O-])c(C)c1Br | 91 | 2 | i
CCOC(=O)c1c(NC(=O)CSc2nnc(CNc3ccc(F)cc3)o2)sc(C(C)=O)c1C | 90 | -1 | i
Clc1ccc2c(N/N=C/c3ccccc3Br)ccnc2c1 | 94 | 92* | ?
COc1ccc(-c2nc(C(=O)NCCCN3CCOCC3)cc3c2[nH]c2ccccc23)cc1OC | 98 | 12 | i
O=C(COc1ccccc1C(=O)c1cnn(-c2ccccc2)c1)Nc1ccc2ccccc2c1 | 96 | 2 | i
Fc1cccc(NCCc2c[nH]c3ccccc23)n1 | 95 | -12 | i
CCC1(c2ccc(F)cc2)NC(=O)N(CC(=O)NC2CCCC(C)C2C)C1=O (centres undefined) | 98 | -7 | i
CCSC1=NC(C)(C)C=C(/C=C/c2ccc(Cl)cc2Cl)N1 | 112 | 37 | i
COc1cccc(-n2cnc3scc(-c4cccs4)c3c2=O)c1 | 98 | 1 | i
COc1cc(OC)cc(C(=O)NNC(=O)CCC(=O)c2cc(C)sc2C)c1 | 99 | -5 | i
CCCCOC(=O)c1ccc(-c2ccc(/C=N/NC(=S)NCC)o2)cc1 | 96 | 0 | +
CCC(=O)/C=C1/Sc2ccccc2N1CC | 99 | 0 | i
Cc1ccc(OCC(O)Cn2c(=N)n(Cc3ccccc3)c3ccccc32)cc1 (centres undefined) | 95 | 15 | +
C[C@H]1CN([C@@H](C)CO)C(=O)CCCn2nncc2CO[C@@H]1CN(C)S(=O)(=O)c1ccc(-c2ccccc2)cc1 | 100 | 0 | i
C=CCOc1ccc(CNc2ccc3[nH]c(=O)[nH]c3c2)cc1 | 98 | -5 | i
COc1cc2nc(/C=C/c3ccc(N(C)C)cc3)sc2cc1SC | 208 | 16 | +
O=C(Cn1c(=O)c(=O)n(Cc2ccccc2)c2ccc(Cl)cc21)Nc1cccc(F)c1 | 102 | 3 | i
Cc1ccc(-c2nc(SCC(=O)NCC3CCCO3)c(-c3ccccc3)[nH]2)cc1 (centres undefined) | 102 | -3 | +
